Laboratory results: PMC4336329 (PLoS ONE, 2015)
Among all 310,000 compounds or so, about 14,000 (4.5%) showed an effect of 50% or more. Effects have a minus sign here. The entries come from a sample that favours strong results as a whole.

biological target: human ether-à-go-go-related gene (hERG) potassium channel (human, UniProt Q12809); experiment: primary screen, population patch clamp on CHO cells stably expressing hERG; higher = less effect of the substance
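Further: peak tail current of the secondary pulse compared with the same well before compound.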

human ether-à-go-go-related gene (hERG) potassium channel, sequence (Q12809 whole entry, looked up): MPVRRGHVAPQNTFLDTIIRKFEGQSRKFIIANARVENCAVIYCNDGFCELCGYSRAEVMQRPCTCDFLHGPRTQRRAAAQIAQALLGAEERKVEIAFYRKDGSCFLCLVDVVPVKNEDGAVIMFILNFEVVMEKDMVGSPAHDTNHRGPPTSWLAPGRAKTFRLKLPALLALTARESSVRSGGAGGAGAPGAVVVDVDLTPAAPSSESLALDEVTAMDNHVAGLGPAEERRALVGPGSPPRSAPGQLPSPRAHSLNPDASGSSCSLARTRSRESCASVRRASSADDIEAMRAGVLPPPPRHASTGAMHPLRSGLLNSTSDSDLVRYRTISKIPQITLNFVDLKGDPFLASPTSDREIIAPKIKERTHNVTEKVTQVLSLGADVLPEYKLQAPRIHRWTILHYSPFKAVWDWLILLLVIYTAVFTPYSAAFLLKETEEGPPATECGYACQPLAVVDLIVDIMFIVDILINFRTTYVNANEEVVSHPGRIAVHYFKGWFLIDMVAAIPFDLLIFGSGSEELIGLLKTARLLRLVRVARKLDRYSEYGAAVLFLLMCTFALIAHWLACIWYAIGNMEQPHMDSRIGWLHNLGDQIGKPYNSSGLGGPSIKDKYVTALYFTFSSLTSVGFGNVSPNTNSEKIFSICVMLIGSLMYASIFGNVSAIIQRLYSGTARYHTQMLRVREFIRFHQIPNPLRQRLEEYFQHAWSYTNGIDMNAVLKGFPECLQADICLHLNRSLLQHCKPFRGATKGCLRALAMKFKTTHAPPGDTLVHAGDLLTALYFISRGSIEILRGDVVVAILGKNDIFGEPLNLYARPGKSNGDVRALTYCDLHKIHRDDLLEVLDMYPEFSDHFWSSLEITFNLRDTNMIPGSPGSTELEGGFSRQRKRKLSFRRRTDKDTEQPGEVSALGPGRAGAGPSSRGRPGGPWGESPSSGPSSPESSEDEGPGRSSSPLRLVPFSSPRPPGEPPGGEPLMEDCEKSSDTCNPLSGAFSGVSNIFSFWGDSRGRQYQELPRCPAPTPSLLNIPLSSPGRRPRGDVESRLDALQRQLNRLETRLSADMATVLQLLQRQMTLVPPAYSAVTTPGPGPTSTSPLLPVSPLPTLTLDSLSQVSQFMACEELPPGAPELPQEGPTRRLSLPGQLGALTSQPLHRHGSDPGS

Compound | hERG current change (%, negative = inhibition) at 10uM [%]
CN1CCN(CC(O)COC(c2ccc(Cl)cc2)c2ccc(Cl)cc2)CC1.Cl (centres unmarked) | -69.3
O=C(O)C(=O)O.OC(CNC1CCCc2ccccc21)COc1c(Cl)cccc1Cl (centres unmarked) | -56.5
O=C(c1cc2cc(F)ccc2[nH]1)N1CCN(Cc2ccc3c(c2)OCO3)CC1 | -0.31
CCCOC(=O)c1ccc(NC(=O)C(=O)NCCN(CC)CC)cc1 | -52.1
COC(=O)c1cccc(N(C(=O)CNC(=O)c2ccco2)C(C(=O)NC2CCCC2)c2ccco2)c1 (centres unmarked) | 6.89
CC(C(=O)Nc1ccccc1-c1ccccc1)N1CCN(Cc2ccccc2)CC1 (centres unmarked) | -72.2
CCN=c1sc2ccccc2n1CC(O)COc1ccccc1 (centres unmarked) | -44
COc1ccc(OC)c(Nc2cc(C)nc3ccccc23)c1 | -57.6
O=C(N=Nc1c(O)[nH]c2ccccc12)c1ccc(CN2CCOCC2)cc1 | 22.9
CCOc1ccc(C(=O)Nc2cccc(C)n2)cc1 | 0.201
CCN1CCN(c2cc(N3CCc4ccccc4C3)c(F)cc2[N+](=O)[O-])CC1 | -51.9
O=C(Nc1nnc(SCC(=O)N2CCOCC2)s1)C1CC(=O)N(c2ccc(F)cc2)C1 (centres unmarked) | 15
O=C(c1cccs1)N1CCN(c2nc3ccccc3s2)CC1 | 0.757
CCc1ccc(CCC(=O)Nc2ccc(C)c(C)c2)o1 | -20.8
O=C(c1cc(COc2ccc(F)cc2F)on1)N1CCSCC1 | -11.7
CSCCC(NC(=O)c1ccc([N+](=O)[O-])cc1Cl)C(=O)OCC(=O)N1CCN(C(C)=O)CC1 (centres unmarked) | 3.12
CCOC(=O)NCc1ccc2c(c1)OCO2 | 19.7
O=C(OCC(=O)N1CCOCC1)c1cccc(S(=O)(=O)N2CCCc3ccccc32)c1 | -24.9
CCc1nc(NCCCCCO)c2nnn(Cc3ccccc3F)c2n1 | -28.8
COc1cccc(CN2CCC(n3nccc3NC(=O)CCCc3ccccc3)CC2)c1O | -75.9
CCCOC(=O)c1ccc(NC(=O)COC)cc1 | 1.07
COc1ccc2c(c1)[nH]c1c(=O)n(CC3CCCO3)cnc12 (centres unmarked) | 11.1
O=C(COc1ccccc1)Nc1ccccc1C(=O)NCc1ccco1 | -6.63

Compound | hERG current change (%, negative = inhibition) at 10uM [%]
CCC1CCCCN1CCCNC(=O)CNC(=O)c1nn(-c2ccc(OC)c(Cl)c2)c(=O)c2ccccc12 (centres unmarked) | -39.4
CCc1noc(C)c1C(=O)N1CCCC(C(=O)c2cc(F)ccc2OC)C1 (centres unmarked) | 18.6
O=C(Cc1ccccc1)N1CCN(S(=O)(=O)c2cccc([N+](=O)[O-])c2)CC1 | -22.2
C#CCOCCOCCOCCNc1nc(N2CCN(C(=O)[C@H]([C@@H](C)CC)n3cc([C@@H](N)Cc4ccc(O)cc4)nn3)CC2)nc(N2CCN(C(=O)[C@H](Cc3cc4ccccc4[nH]3)n3cc([C@@H](N)C(C)CC)nn3)CC2)n1.Cl (some centres unmarked) | 3.33
O=S(=O)(NCC1CCCO1)c1ccc(NS(=O)(=O)c2ccc(F)cc2)cc1 (centres unmarked) | 14.6
CCCc1[nH]n(-c2ccc([N+](=O)[O-])cc2)c(=O)c1C=NCCc1ccc(OC)c(OC)c1 | -19.4
NC1=NC(=O)/C(=C/c2ccccc2OS(=O)(=O)c2ccccc2)S1 | 5.2
CN(C)CCn1c(C(=O)Nc2ccccc2)cc2ccccc21.Cl | -58.9
CC(=O)Nc1ccc(NC(=O)C2CCCN(c3ncccn3)C2)cc1 (centres unmarked) | 2.63
CCN(CC)C1=NC=CC(c2ccccc2)=CC1C (centres unmarked) | -55.1
CCOc1ccc(N2C(=O)CC(NCCNc3ccc([N+](=O)[O-])cn3)C2=O)cc1 (centres unmarked) | -77.5
CCN(CC)C(=O)Oc1nnc(SC(C)C)n1-c1ccc(Cl)cc1 | -4.75
CN(C)S(=O)(=O)c1ccc(N2CCCC2)c(C(=O)NNC(=O)COc2ccccc2Cl)c1 | -30.3
O=C(N/N=C/c1ccco1)c1ccccc1OCc1ccc(Br)cc1 | -8.69
O=C(NC1CCCCC1)c1ccc(-c2cccc([N+](=O)[O-])c2)o1 | 12.4
NC(=O)CN1CCN(Cc2ccc3c(c2)OCO3)CC1 | 30.6
COc1ccc(CNC(=O)CN(Cc2ccco2)C(=O)CNS(=O)(=O)c2ccccc2)cc1 | -38.7
COc1ccsc1C(=O)N1CCN(Cc2ccc3c(c2)OCO3)CC1 | -16.5
CCNC(=O)O/N=C(\C)c1sc(-c2ccc(Cl)cc2)nc1C | -23.9
CC(C)c1cc(C(=O)N2CCCC(C(=O)c3ccc4ccccc4c3)C2)on1 (centres unmarked) | -21.8
N#Cc1ccc(CSc2nnc3ccccn23)cc1 | -0.562
COc1ccc(-c2cc(C(=O)O)nc3ccc4ccccc4c23)cc1OC | 12.6
COC(=O)C(C)(C(=O)OC)c1ccccc1[N+](=O)[O-] | 7.93

Compound | hERG current change (%, negative = inhibition) at 10uM [%]
COc1cc(OC)cc(-n2nnnc2SCC(=O)N2CCCC2)c1 | -30.2
CCN(CC)CCCn1c2c(c(SCC(=O)Nc3cccc4ccccc34)nc1=O)CCC2 | -56.6
Cc1ccc(S(=O)(=O)N2CCN(C(=O)COC(=O)c3c(C)noc3C)CC2)c(C)c1 | -18.8
CCOc1ccc(NC(=O)C(C)Sc2nccn2C)cc1 (centres unmarked) | 6.78
O=C1N/C(=N\N=C\c2cccs2)SC1Cc1ccc(Cl)c(Cl)c1 (centres unmarked) | 16.1
CCOC(=O)C1CCN(C(=O)C(C)Oc2ccc(Br)cc2)CC1 (centres unmarked) | -16.1
COCCn1c(SCC(=O)N2CCCc3ccccc32)nc2ccccc2c1=O | -72.6
Cc1cc(C)c2sc(N(CCCN(C)C)C(=O)COc3ccc(Cl)cc3)nc2c1.Cl | -1.13
COc1ccc(CCN2CNc3c(c(=O)n(C)c(=O)n3C)C2)cc1 | -17.5
CC(=O)Nc1ccc(NS(=O)(=O)C(F)(F)F)cc1 | 31.2
COc1cc(Br)cc(Br)c1OCC(=O)N/N=C/c1c(C)n(C)n(-c2ccccc2)c1=O | -23.1
COC(=O)C(C)Sc1ccc2nnc(-c3ccccc3)n2n1 (centres unmarked) | -30.8
COc1ccc(CNC(=O)C2C3C=CC4(CN(Cc5cccnc5)C(=O)C24)O3)cc1 (centres unmarked) | -16.2
CNC(=S)N1CCN(c2nc(-c3ccc(Cl)cc3)cs2)CC1 | 14.7
O=C(Nc1ccc2oc(-c3ccccc3Cl)nc2c1)c1cncc(Br)c1 | -8.01
COc1ccccc1CNC(=O)COC(=O)Cc1ccc(F)cc1 | 8.81
Cn1c(=O)c2c(nc(CN3CCOCC3)n2CCN2CCOCC2)n(C)c1=O | 3.09
c1cn(-c2ccc(-c3ccnc4ncnn34)cc2)cn1 | -27.2
CC(C)(C)C1CCC(C(=O)Nc2nccs2)CC1 (centres unmarked) | 9.99
COc1ccc(CSc2nc3ccccc3c(=O)n2CCCN2CCOCC2)cc1F | -53.4
Cc1nn(Cc2ccccc2Cl)c2sc(C(=O)OC3CCCC3=O)cc12 (centres unmarked) | -4.19
O=C(O)c1cnn(-c2ccccc2)c1-n1cccc1 | 9
C=CCn1c(SCC(=O)Nc2cc(C)on2)nc2sc(C)c(C)c2c1=O | -0.759

Compound | hERG current change (%, negative = inhibition) at 10uM [%]
N#Cc1ccccc1Sc1ccccc1C(=O)NCC(c1ccco1)N1CCCC1 (centres unmarked) | -27.9
CC1CCCN(C(=O)c2ccc(Cl)c(S(=O)(=O)N3CCCCCC3)c2)C1 (centres unmarked) | -76.3
Br.CC1CCN(Cc2nnnn2-c2cccc([N+](=O)[O-])c2)CC1 | -10.8
CC1CCCN1CC#CC(O)(c1ccccc1)c1ccccc1.Cl (centres unmarked) | -60.7
Nc1nonc1-n1nnc(C(=O)N/N=C/c2ccc(Br)cc2)c1CSC1=NCCS1 | -3.36
COc1cccc(NC(=O)CN(C)C(=O)c2cc(C3CC3)nn2-c2ccccc2)c1 | -23.1
COc1ccc(N2CCN(C(CNC(=O)COc3ccccc3)c3ccco3)CC2)cc1 (centres unmarked) | -67
Cc1ccc(-c2nn(-c3ccccc3)cc2C(=O)NCCCN2CCCC2=O)cc1 | -17.1
Cc1cc(C(=O)COc2cccc([N+](=O)[O-])c2)c(C)n1C1CC1 | -35.7
O=C(CN1C(=O)NC2(CCCCCC2)C1=O)N1CCN(c2ccccc2)CC1 | -2.9
O=C(c1ccccc1)c1cccc(NC(=O)C2CC2)c1 | 0.476
CCC(C)N=CC1=C(O)CC(c2ccccc2)CC1=O (centres unmarked) | -4.11
NC(=S)Nc1ncc(C(F)(F)F)cc1Cl | 12.2
CCC(=O)NC(=S)NNC(=O)COc1ccc(Br)cc1 | 14.4
C=CCn1c(NCc2ccco2)nc2ccccc21 | -8.07
CCOC(=O)C1(CCOc2ccccc2)CCN(CC=C(C)C)CC1 | -50.2
COCCn1c(=O)c2c(nc3n2CC(C)CN3Cc2ccccc2)n(C)c1=O (centres unmarked) | -47.6
N#Cc1ccc(S(=O)(=O)N2CCCN(c3nc4ccc(Cl)cc4s3)CC2)cc1 | -70.3
CCCc1nnc(SCC(=O)N(CC)CC)n1CC1CCCO1 (centres unmarked) | 21.9
O=[N+]([O-])c1ccc(S(=O)(=O)N2CCN(c3ccnc4cc(Cl)ccc34)CC2)cc1 | -73.5
COc1ccccc1N1CCN(CCN(C(=O)C2CCCCC2)c2ccccn2)CC1.O=C(O)/C=C\C(=O)O | -27.4
CC(=O)N1CN2CN(C(C)=O)CC(C(=O)c3ccccc3)(C2)C1 | 11
O=C(N/N=C\c1ccc(COc2ccc([N+](=O)[O-])cc2)o1)c1cccc(Cl)c1 | 4.17
